The values below come from PubChem BioAssay (NCI).

Test systems include SR leukemia; RPMI-8226 leukemia; OVCAR-8 ovarian; OVCAR-5 ovarian; OVCAR-4 ovarian; SK-OV-3 ovarian; IGROV1 ovarian; OVCAR-3 ovarian; HS 578T breast; NCI/ADR-RES ovarian; T-47D breast; BT-549 breast; MDA-MB-435 melanoma; SW-620 colon; MCF7 breast; HCT-116 colon; HCC-2998 colon; KM12 colon.
Experiment in all cases: NCI-60 one-dose screen, 48 h (100 = growth as untreated, 0 = no growth, -100 = all killed)
Conditions in all cases: 10 µM unless noted

SMILES strings stand for the structures. The panel holds about 83,000 compounds, 20% with a hit somewhere; the sample as a whole holds those more often.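 96-well plates, one dose, 48 hours. Percent growth reported; active if below 10.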 Values without a mark were called inactive. Active and inactive are the calls of the source.

Turning to `COc1ccc(C2=NN(C(=O)c3cc(OC)c(OC)c(OC)c3)C(c3ccc(N(C)C)cc3)C2)cc1` (centres undefined), the growth was 15.3% with SR leukemia; -27.9% (active) in the assay with RPMI-8226 leukemia; 29.3% in the assay with OVCAR-8 ovarian; 64.7% in the assay with OVCAR-5 ovarian; 35.2% with OVCAR-4 ovarian; 35.4% with SK-OV-3 ovarian. The growth with IGROV1 ovarian was -8.59% (active); in the assay with OVCAR-3 ovarian, 5.03% (active); in the assay on HS 578T breast, 13.6%; with NCI/ADR-RES ovarian, -5.85% (active); in the assay on T-47D breast it was 56.8%; with BT-549 breast, 28.4%. Also, the growth was -30.4% (active) with MDA-MB-435 melanoma; 28.3% with SW-620 colon; 15% in the assay with MCF7 breast; 11.8% in the assay with HCT-116 colon; 1.81% (active) with HCC-2998 colon; 23.3% in the assay with KM12 colon.

For the molecule `CC(C)CCC[C@@H](C)C1CCC2C3CCC4=C/C(=N/OCCN(C)C)CC[C@]4(C)C3CC[C@@]21C` (some centres undefined), the growth is 62.2% in the assay on SR leukemia; 78.4% with RPMI-8226 leukemia; 104% in the assay on OVCAR-8 ovarian; 83.9% in the assay with OVCAR-5 ovarian; 88.5% with OVCAR-4 ovarian; 93.8% with SK-OV-3 ovarian. The growth in the assay with IGROV1 ovarian is 48.9%; in the assay with OVCAR-3 ovarian it was 89.5%; in the assay with HS 578T breast it was 83.8%; in the assay on NCI/ADR-RES ovarian, 89.6%; with T-47D breast, 87.4%; with BT-549 breast, 90.5%. In addition, the growth in the assay on MDA-MB-435 melanoma is 102%; in the assay on SW-620 colon it was 91.1%; in the assay with MCF7 breast, 91.9%; with HCT-116 colon, 83.9%; in the assay on HCC-2998 colon, 80.8%; in the assay with KM12 colon, 87.4%.

As for `CCC/C(=N\NC(N)=O)C(OC)OC`, the growth in the assay with SR leukemia is 120%; in the assay on RPMI-8226 leukemia, 121%; in the assay with OVCAR-8 ovarian, 98.6%; in the assay on OVCAR-5 ovarian, 97.1%; with OVCAR-4 ovarian it was 89%; in the assay with SK-OV-3 ovarian it was 116%. In addition, the growth in the assay with IGROV1 ovarian was 123%; in the assay with OVCAR-3 ovarian, 104%; in the assay on HS 578T breast, 125%; in the assay with NCI/ADR-RES ovarian it was 99.6%; in the assay with T-47D breast it was 114%; in the assay with BT-549 breast, 110%. Also, the growth in the assay with MDA-MB-435 melanoma is 110%; in the assay on SW-620 colon, 110%; in the assay on MCF7 breast, 90.8%; in the assay on HCT-116 colon, 102%; in the assay with HCC-2998 colon it was 99.3%; in the assay with KM12 colon, 97.7%.

Regarding `COc1cc2c3c(c1O)-c1ccccc1[C@@H]1OC(=O)N(CC2)[C@H]31`, the growth in the assay with SR leukemia is 98.2%; in the assay with RPMI-8226 leukemia, 99.2%; with OVCAR-8 ovarian, 97.8%; in the assay on OVCAR-5 ovarian, 116%; with OVCAR-4 ovarian, 105%; in the assay on SK-OV-3 ovarian it was 106%. Besides, the growth in the assay on IGROV1 ovarian is 114%; in the assay on OVCAR-3 ovarian, 115%; in the assay on HS 578T breast it was 102%; in the assay with NCI/ADR-RES ovarian it was 104%; with T-47D breast, 89.6%; in the assay on BT-549 breast, 111%. The growth is 107% in the assay on MDA-MB-435 melanoma; 105% with SW-620 colon; 90% in the assay with MCF7 breast; 99.3% in the assay on HCT-116 colon; 96.8% in the assay on HCC-2998 colon; 108% in the assay on KM12 colon.

Consider `Cc1c(Cl)cccc1C(=O)Nc1nc2c(s1)CN(C(=O)Nc1cccc(C(F)(F)F)c1)CC2`, for which the growth in the assay with SR leukemia is 13.5%; in the assay with RPMI-8226 leukemia it was 7.93% (active); with OVCAR-8 ovarian, 14.8%; in the assay on OVCAR-5 ovarian, 37%; in the assay with OVCAR-4 ovarian, 28.8%; in the assay on SK-OV-3 ovarian it was 34.1%. For the same molecule, the growth with IGROV1 ovarian is 22.6%; with OVCAR-3 ovarian, -11.8% (active); in the assay on HS 578T breast, 30.4%; in the assay on NCI/ADR-RES ovarian, -27.2% (active); in the assay with T-47D breast, 46%; with BT-549 breast, 33.6%. Moreover, the growth in the assay on MDA-MB-435 melanoma is -22% (active); in the assay on SW-620 colon, 33.4%; in the assay with MCF7 breast, 12.6%; with HCT-116 colon, 13.3%; in the assay with HCC-2998 colon it was 11.7%; with KM12 colon, 14.5%.

In the case of `O=C(NCc1ccc2c(c1)OCO2)NCC1CCCC(CNC(=O)NCc2ccc3c(c2)OCO3)C1` (centres undefined), the growth in the assay on SR leukemia is 95.2%; in the assay on RPMI-8226 leukemia it was 102%; in the assay with OVCAR-8 ovarian, 100%; in the assay with OVCAR-5 ovarian, 108%; with OVCAR-4 ovarian, 96.1%; with SK-OV-3 ovarian it was 99.1%. Also, the growth was 106% in the assay with IGROV1 ovarian; 108% with OVCAR-3 ovarian; 97.1% in the assay on HS 578T breast; 104% in the assay with NCI/ADR-RES ovarian; 86.7% in the assay on T-47D breast; 96.3% in the assay with BT-549 breast. Besides, the growth was 95.9% in the assay with MDA-MB-435 melanoma; 98% with SW-620 colon; 101% in the assay with MCF7 breast; 101% in the assay on HCT-116 colon; 102% in the assay with HCC-2998 colon; 105% with KM12 colon.

Take `O=C(Nc1ncc(Cc2ccccc2Cl)s1)c1cccs1`: the growth in the assay on SR leukemia is 20.4%; in the assay with RPMI-8226 leukemia it was 73.5%; in the assay with OVCAR-8 ovarian, 85.7%; in the assay on OVCAR-5 ovarian it was 87.9%; in the assay with OVCAR-4 ovarian, 74.4%; with SK-OV-3 ovarian, 81.7%. The growth with IGROV1 ovarian is 72.3%; with OVCAR-3 ovarian it was 79.2%; in the assay on HS 578T breast it was 74.4%; in the assay with NCI/ADR-RES ovarian, 53.7%; with T-47D breast it was 56.1%; in the assay on BT-549 breast, 68.7%. Further, the growth was 3.49% (active) with MDA-MB-435 melanoma; 58.6% in the assay on SW-620 colon; 46.3% in the assay with MCF7 breast; 58.1% with HCT-116 colon; 72.8% in the assay on HCC-2998 colon; 29.3% with KM12 colon.

For the molecule `CCNc1nc(-c2ccc(F)cc2)c(C#N)c(=O)n1C`, the growth with SR leukemia is 50.3%; with RPMI-8226 leukemia it was 91.8%; in the assay with OVCAR-8 ovarian it was 73.8%; in the assay on OVCAR-5 ovarian it was 56%; in the assay with OVCAR-4 ovarian, 55.2%; in the assay with SK-OV-3 ovarian, 55.9%. For the same molecule, the growth with IGROV1 ovarian was 54.1%; in the assay on OVCAR-3 ovarian it was 59.1%; in the assay with HS 578T breast it was 37.5%; with NCI/ADR-RES ovarian it was 67.1%; in the assay on T-47D breast, 39.3%; with BT-549 breast, 42.1%. The growth was 75.2% in the assay with MDA-MB-435 melanoma; 69.3% in the assay with SW-620 colon; 63.4% in the assay on MCF7 breast; 52.1% in the assay on HCT-116 colon; 88.8% with HCC-2998 colon; 72.1% in the assay with KM12 colon.
